± gives the standard deviation of the averaged measurements. In all, about 33,000 sequences were measured (“E-score (dimensionless, -0.5 to 0.5)”: median about -0.046, highest 2% from about 0.36 on). What follows is part of a selection rich in the highest values, with near analogues and random picks from the rest.
system: T1, SpTbr T-box DNA-binding domain (GST fusion); experiment: PBM E-score of 8-mer (E-score (dimensionless, -0.5 to 0.5)); Tbr is Tbrain of the sea star Patiria miniata (Pm) or the sea urchin Strongylocentrotus purpuratus (Sp); higher = stronger binding preference; settings: the construct has about 5 more residues each side
T1 sequence: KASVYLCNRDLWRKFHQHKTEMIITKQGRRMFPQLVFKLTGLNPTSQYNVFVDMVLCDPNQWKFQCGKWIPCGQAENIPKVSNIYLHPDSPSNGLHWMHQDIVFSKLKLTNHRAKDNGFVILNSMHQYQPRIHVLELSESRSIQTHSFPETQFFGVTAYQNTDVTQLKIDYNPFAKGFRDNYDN
Protocol: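 Universal protein-binding microarray (Agilent AMADID 016060, 60-bp probes with a 35-bp variable region) incubated with 200 nM GST-fused Strongylocentrotus purpuratus Tbr T-box DNA-binding domain (residues 362-554) in PBS pH 7.5. Scored for every ungapped 8-mer (given with its reverse complement) as E-score (range -0.5 to 0.5; >0.45 counts as bound) and Z-score of median probe intensity. Two replicate arrays (datasets 1 and 2).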
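Also: protein at 200 nM in PBS on universal double-stranded arrays.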

Row | Sequence | PBM E-score of 8-mer
1 | AATGCTGT | -0.0262 ± 0.063
2 | CCTCCTCA | 0.0831 ± 0.027
3 | CAGAGCGC | -0.00751 ± 0.044
4 | AATAGGTA | -0.0758 ± 0.075
5 | ATCGCGAA | 0.367 ± 0.032
6 | GGCAGGGA | -0.182 ± 0.062
7 | ATTCGCGA | 0.392 ± 0.02
8 | CCAAATAA | -0.267 ± 0.079
9 | GATAACAA | 0.27 ± 0.027
10 | TCGCGAAA | 0.403 ± 0.026
11 | ACAACACA | 0.349 ± 0.0079
12 | GGCACCCC | 0.22 ± 0.003
13 | AAGTGACC | 0.233 ± 0.041
14 | ACCACACC | 0.369 ± 0.029
15 | AGCGTCCC | -0.148 ± 0.0096
16 | ATGACACC | 0.4599 ± 0.0031
17 | GTCAAGCA | 0.0528 ± 0.058
18 | AAGGTGCT | 0.4354 ± 0.0022
19 | GCACTTCC | 0.326 ± 0.017
20 | ACCTATTC | 0.0131 ± 0.033
21 | CAGTAACC | 0.048 ± 0.029
22 | CCATAAGG | -0.0717 ± 0.0012
23 | CAGGGATC | -0.17 ± 0.046
24 | ACACCCCT | 0.385 ± 0.013
25 | TATATGCA | -0.113 ± 0.014

Row | Sequence | PBM E-score of 8-mer
26 | GACGCGAA | 0.138 ± 0.006
27 | CACACAGG | 0.244 ± 0.0081
28 | CAACTCTA | -0.0379 ± 0.031
29 | ATAACTCC | -0.147 ± 0.029
30 | GCTGTTAC | 0.0324 ± 0.031
31 | CTTAACCC | -0.000625 ± 0.011
32 | ATTGTGGA | 0.0374 ± 0.11
33 | ATCCACAG | -0.0171 ± 0.029
34 | AGAGTGGG | -0.128 ± 0.066
35 | ACACATCA | 0.339 ± 0.0072
36 | TCCTATCA | -0.0124 ± 0.0011
37 | CCATGGAG | -0.231 ± 0.015
38 | CGCACCTC | 0.453 ± 0.016
39 | CGCACCTA | 0.43 ± 0.0064
40 | CGGCGTGA | 0.33 ± 0.047
41 | CGTTTCCA | 0.0866 ± 0.0024
42 | AGTGAGAA | 0.422 ± 0.014
43 | TCCATCGA | -0.0839 ± 0.076
44 | CTCCAAAC | -0.0591 ± 0.11
45 | CAGAGTCG | 0.144 ± 0.077
46 | CTACTGTC | 0.1 ± 0.024
47 | GACCTTAA | -0.188 ± 0.0048
48 | AACCTGTC | 0.248 ± 0.011
49 | CGGTAGCA | 0.276 ± 0.031
50 | ACCTGGTA | -0.0333 ± 0.028

Row | Sequence | PBM E-score of 8-mer
51 | ATGGTCCG | -0.11 ± 0.029
52 | CGGCGTCA | 0.223 ± 0.02
53 | ATTAAGAA | -0.254 ± 0.043
54 | CCGTACAA | -0.197 ± 0.0048
55 | CAGTGTTA | 0.31 ± 0.028
56 | ATGTGTCG | 0.385 ± 0.011
57 | ATCAAGAA | -0.219 ± 0.094
58 | GTCGCACA | 0.3754 ± 0.0036
59 | GTGATAAA | 0.305 ± 0.051
60 | TGACCTCA | 0.0321 ± 0.076
61 | AAACCTCG | 0.0284 ± 0.048
62 | CCGTTCAG | -0.113 ± 0.032
63 | AAAGTGGT | 0.00031 ± 0.043
64 | GGCCACAC | 0.3886 ± 0.00083
65 | CCTAACAA | 0.161 ± 0.035
66 | GTGCTCTA | -0.178 ± 0.029
67 | CAGACCCA | -0.0355 ± 0.018
68 | AGGAGGTC | -0.269 ± 0.036
69 | AAACACCA | 0.238 ± 0.027
70 | CACACCAG | 0.386 ± 0.036
71 | CCGAGACG | -0.121 ± 0.015
72 | GTCTAGAA | -0.242 ± 0.049
73 | ATTCTGTC | 0.04 ± 0.016
74 | CGTGACAA | 0.364 ± 0.0037
75 | AGTTCGCA | 0.3728 ± 0.00053

Row | Sequence | PBM E-score of 8-mer
76 | AAGGTGAT | 0.384 ± 0.023
77 | ACACATTA | 0.291 ± 0.031
78 | GCCGACAC | 0.397 ± 0.0048
79 | CACAGCAG | -0.0256 ± 0.044
80 | GCCACTTA | 0.244 ± 0.011
81 | AGATGTTG | 0.0448 ± 0.039
82 | GGTGACTA | 0.196 ± 0.039
83 | AGGGTGTA | 0.307 ± 0.035
84 | CGCGTGAC | 0.355 ± 0.02
85 | ATCACGCC | 0.403 ± 0.0051
86 | AGGCCTAT | -0.196 ± 0.034
87 | AGCTGTTG | 0.208 ± 0.0081
88 | AGTAGGAG | -0.00869 ± 0.02
89 | AAGTGTAG | 0.144 ± 0.0052
90 | CATGAAGC | -0.112 ± 0.013
91 | ATTTGCAC | 0.239 ± 0.043
92 | GGGTGCTA | 0.397 ± 0.0085
93 | AGACTCGA | -0.158 ± 0.006
94 | CACCTCAC | 0.444 ± 0.012
95 | AGCATAAT | -0.177 ± 0.0018
96 | GTTCAATA | -0.174 ± 0.0066
97 | ACGTGCGG | 0.206 ± 0.011
98 | CTCGAGAC | -0.0685 ± 0.051
99 | ACGAAAGA | -0.0823 ± 0.0021
100 | CGGTGGCA | 0.186 ± 0.053

Row | Sequence | PBM E-score of 8-mer
101 | TGCATCAA | -0.0456 ± 0.044
102 | TGTTTCAA | -0.0693 ± 0.047
103 | CGTTAGGA | -0.0398 ± 0.0099
104 | GAAGTAAA | -0.281 ± 0.027
105 | AATACTGG | -0.329 ± 0.041
106 | GCTCGCCC | -0.196 ± 0.039
107 | ATCACAAA | 0.106 ± 0.014
108 | CCGGTGTA | 0.115 ± 0.037
109 | AAACACCT | 0.442 ± 0.015
110 | CGCACCCA | 0.372 ± 0.029
111 | AGTGTCAC | 0.43943 ± 0.00026
112 | AACCTCTC | -0.0774 ± 0.028
113 | AGTCTCTC | -0.105 ± 0.029
114 | CACACTCC | 0.402 ± 0.0059
115 | ACACTCCT | 0.193 ± 0.021
116 | CAGCTTGG | -0.00698 ± 0.044
117 | CCAATAAC | -0.0379 ± 0.13
118 | CAAGCACC | 0.0313 ± 0.011
119 | CTTGTCAA | 0.355 ± 0.0065
120 | ATGTGTGC | 0.299 ± 0.0091
121 | GGGCGTTA | 0.2697 ± 0.0022
122 | CGACTGAC | 0.0364 ± 0.013
123 | AAAGTGTT | 0.416 ± 0.035
124 | ACGCGCGA | 0.393 ± 0.023
125 | CGGTGCGA | 0.339 ± 0.0046

Row | Sequence | PBM E-score of 8-mer
126 | AGCAGAGA | -0.259 ± 0.039
127 | GTGTGGAA | 0.3848 ± 0.0012
128 | TATTCGGA | -0.284 ± 0.034
129 | GCGAGATA | 0.105 ± 0.0039
130 | AGGTGAAC | 0.164 ± 0.025
131 | CCTGACAG | 0.121 ± 0.0013
132 | AAGTGTAA | 0.399 ± 0.018
133 | CGTGCGCA | 0.155 ± 0.0026
134 | AGACTTTC | 0.00343 ± 0.055
135 | AGTGCGAC | 0.341 ± 0.024
136 | CGTATCTC | -0.174 ± 0.0059
137 | GTCTCACA | 0.382 ± 0.0069
138 | AGGTGAGC | 0.2602 ± 0.00092
139 | GTTGTTAA | 0.339 ± 0.034
140 | CCTACTAA | -0.0157 ± 0.06
141 | ATTGAAGG | -0.0895 ± 0.13
142 | ACATCCAG | 0.11 ± 0.03
143 | ACACCACT | 0.269 ± 0.02
144 | AGCGTTAA | 0.36 ± 0.025
145 | CTCTCCAC | 0.0528 ± 0.073
146 | AACCTCAC | 0.182 ± 0.034
147 | ACAGAACA | -0.0577 ± 0.043
148 | ACAGATGT | 0.152 ± 0.018
149 | ACTCGCTC | -0.0581 ± 0.083
150 | TATGCGAA | 0.131 ± 0.068

Row | Sequence | PBM E-score of 8-mer
151 | AACTAATG | -0.0496 ± 0.012
152 | AGGTTTAA | -0.0723 ± 0.017
153 | ACCGACAT | -0.042 ± 0.038
154 | GGTGCAAA | 0.3907 ± 0.0034
155 | CCACCTGG | 0.186 ± 0.029
156 | ACTGTCAT | 0.196 ± 0.032
157 | GCTGACAC | 0.386 ± 0.039
158 | AACACCTA | 0.4609 ± 0.0024
159 | ATTTAAAT | -0.06656 ± 0.00039
160 | CTGTTGTA | 0.0999 ± 0.01
161 | CCCCCCCC | -0.0653 ± 0.059
162 | AATCGCGT | 0.194 ± 0.039
163 | AGTCTTGG | -0.101 ± 0.011
164 | GACTCACA | 0.313 ± 0.038
165 | TAGGCGAA | 0.0827 ± 0.01
166 | CCTGGAGC | -0.16 ± 0.026
167 | CTTACGCA | 0.0993 ± 0.0077
168 | ATGCGGGA | -0.193 ± 0.03
169 | AACCTTCG | -0.0878 ± 0.018
170 | CGAGGTTA | 0.0218 ± 0.011
171 | ATCTCACG | 0.29 ± 0.012
172 | ACACTGTA | 0.172 ± 0.036

Reference: the supplement of paper PMC4166925
